Out of some 5,500 compounds screened, about 2,000 (36%) were called active. About 18% were inconclusive and are not listed. Cut-off read from the data, not from the text of the source: active = normalized growth mostly below about 0.91 (no sharp cut-off); inconclusive = no clear call, values can overlap the other calls; inactive = mostly above about 0.92. The list shows a part of the results.
Assay: chemical genetic growth profiling, strain panel (AID 1159580);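 note: tested at 20 µM; growth read once vehicle control cultures reached saturation at 30 °C; 1 = growth at the plate median or of vehicle wells; lower values mean less growth of the strain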
Settings: growth OD
[1] = S. cerevisiae deletion strains, locus YAL013W, strain DEP1, hits give low values
[2] = S. cerevisiae deletion strains, locus YBR229C, strain ROT2, hits give low values
[3] = S. cerevisiae deletion strains, locus YDL101C, strain DUN1, hits give low values
[4] = S. cerevisiae deletion strains, locus YDR150W, strain NUM1, hits give low values
[5] = S. cerevisiae deletion strains, locus YEL061C, strain CIN8, hits give low values
[6] = S. cerevisiae deletion strains, locus YGR078C, strain PAC10, hits give low values
[7] = S. cerevisiae deletion strains, locus YHR030C, strain SLT2, hits give low values
[8] = S. cerevisiae deletion strains, locus YJR043C, strain POL32, hits give low values
[9] = S. cerevisiae deletion strains, locus YJR075W, strain HOC1, hits give low values
[10] = S. cerevisiae deletion strains, locus YLR039C, strain RIC1, hits give low values
[11] = S. cerevisiae deletion strains, locus YLR262C, strain YPT6, hits give low values
[12] = S. cerevisiae deletion strains, locus YMR263W, strain SAP30, hits give low values
[13] = S. cerevisiae deletion strains, locus YMR307W, strain GAS1, hits give low values
[14] = S. cerevisiae deletion strains, locus YNL153C, strain GIM3, hits give low values
[15] = S. cerevisiae deletion strains, locus YNL322C, strain KRE1, hits give low values
[16] = S. cerevisiae deletion strains, locus YOL006C, strain TOP1, hits give low values
[17] = S. cerevisiae deletion strains, locus YPL055C, strain LGE1, hits give low values
[18] = S. cerevisiae deletion strains, locus YPL241C, strain CIN2, hits give low values

Measured: normalized growth

Cc1oc(S(=O)(=O)N(C)C)cc1C(=O)O
inactive: [1] 1.03 | [2] 1 | [3] 0.952 | [4] 1 | [5] 1.02 | [6] 1.01 | [7] 1.06 | S. cerevisiae deletion strains, locus YHR087W, strain rtc3, hits give low values 1.03 | S. cerevisiae deletion strains, locus YJL187C, strain SWE1, hits give low values 0.997 | [8] 0.987 | [9] 1 | [10] 1.07 | S. cerevisiae deletion strains, locus YLR058C, strain SHM2 (second series), hits give low values 1 | S. cerevisiae deletion strains, locus YLR085C, strain ARP6, hits give low values 1.08 | [11] 1.01 | S. cerevisiae deletion strains, locus YML094W, strain GIM5, hits give low values 1.06 | S. cerevisiae deletion strains, locus YMR219W, strain ESC1, hits give low values 1.01 | [12] 0.985 | [13] 0.976 | [14] 1.01 | S. cerevisiae deletion strains, locus YNL298W, strain CLA4 (second series), hits give low values 1 | [15] 1 | S. cerevisiae deletion strains, locus YNR030W, strain Alg12, hits give low values 1.02 | [16] 1.06 | [17] 1.08 | [18] 1.09 | S. cerevisiae deletion strains, locus YPR135W, strain CTF4, hits give low values 1.34

O=C(CCCCCCCCCCCCC1CCCC1)Nc1ccc(S(=O)(=O)c2ccc(NC(=O)CCCCCCCCCCCCC3CCCC3)cc2)cc1
inactive: [1] 1.01 | S. cerevisiae deletion strains, locus YBR021W, strain FUR4, hits give low values 1.04 | [2] 1.02 | S. cerevisiae deletion strains, locus YCL029C, strain bik1, hits give low values 0.992 | S. cerevisiae deletion strains, locus YDL035C, strain GPR1, hits give low values 1.02 | S. cerevisiae deletion strains, locus YDL074C, strain BRE1, hits give low values 1.07 | [3] 1.03 | S. cerevisiae deletion strains, locus YDL134C, strain PPH21, hits give low values 1.03 | S. cerevisiae deletion strains, locus YDL185W, strain tfp1, hits give low values 1.01 | S. cerevisiae deletion strains, locus YDL192W, strain arf1, hits give low values 0.997 | S. cerevisiae deletion strains, locus YDR101C, strain arx1, hits give low values 0.989 | [4] 1.02 | S. cerevisiae deletion strains, locus YDR162C, strain NBP2, hits give low values 1.03 | S. cerevisiae deletion strains, locus YDR318W, strain mcm21, hits give low values 0.989 | S. cerevisiae deletion strains, locus YDR388W, hits give low values 0.983 | S. cerevisiae deletion strains, locus YDR502C, strain sam2, hits give low values 1 | [5] 1.02 | S. cerevisiae deletion strains, locus YER110C, hits give low values 0.99 | S. cerevisiae deletion strains, locus YER155C, strain BEM2, hits give low values 1.02 | S. cerevisiae deletion strains, locus YER167W, strain BCK2, hits give low values 1.03 | S. cerevisiae deletion strains, locus YGL078C, strain dbp3, hits give low values 0.992 | S. cerevisiae deletion strains, locus YGL086W, strain mad1, hits give low values 1 | S. cerevisiae deletion strains, locus YGL248W, strain PDE1, hits give low values 1.03 | [6] 1.03 | S. cerevisiae deletion strains, locus YGR135W, strain pre9, hits give low values 1.01 | S. cerevisiae deletion strains, locus YGR229C, strain SMI1, hits give low values 1.03 | S. cerevisiae deletion strains, locus YGR252W, strain gcn5, hits give low values 0.984 | [7] 1.02 | S. cerevisiae deletion strains, locus YHR079C, strain IRE1 (second series), hits give low values 0.99 | S. cerevisiae deletion strains, locus YHR094C, strain hxt1, hits give low values 0.996 | S. cerevisiae deletion strains, locus YHR129C, strain ARP1, hits give low values 1.02 | S. cerevisiae deletion strains, locus YHR200W, strain rpn10, hits give low values 0.998 | S. cerevisiae deletion strains, locus YIL066C, strain RNR3, hits give low values 1.02 | S. cerevisiae deletion strains, locus YIL073C, strain SPO22, hits give low values 0.99 | S. cerevisiae deletion strains, locus YIL125W, strain kgd1, hits give low values 1 | S. cerevisiae deletion strains, locus YIR030C, strain dcg1, hits give low values 0.99 | S. cerevisiae deletion strains, locus YJL095W, strain BCK1, hits give low values 1.04 | S. cerevisiae deletion strains, locus YJL134W, strain LCB3, hits give low values 1.02 | S. cerevisiae deletion strains, locus YJL168C, strain set2, hits give low values 1 | S. cerevisiae deletion strains, locus YJL187C, strain SWE1 (second series), hits give low values 1.02 | [8] 1.03 | [9] 1.03 | S. cerevisiae deletion strains, locus YKL009W, strain mrt4, hits give low values 0.991 | S. cerevisiae deletion strains, locus YKL068W, hits give low values 1 | S. cerevisiae deletion strains, locus YKL085W, strain MDH1 (second series), hits give low values 1 | S. cerevisiae deletion strains, locus YKL085W, strain MDH1, hits give low values 1 | S. cerevisiae deletion strains, locus YKL190W, strain CNB1, hits give low values 1.02 | S. cerevisiae deletion strains, locus YKR001C, strain vps1, hits give low values 0.991 | [10] 1.04 | S. cerevisiae deletion strains, locus YLR058C, strain SHM2, hits give low values 1.02 | S. cerevisiae deletion strains, locus YLR102C, strain apc9, hits give low values 0.989 | [11] 1.03 | S. cerevisiae deletion strains, locus YLR268W, strain sec22, hits give low values 0.997 | S. cerevisiae deletion strains, locus YLR330W, strain CHS5, hits give low values 1.02 | S. cerevisiae deletion strains, locus YLR342W, strain FKS1 (second series), hits give low values 1.03 | S. cerevisiae deletion strains, locus YLR371W, strain rom2, hits give low values 1 | S. cerevisiae deletion strains, locus YLR418C, strain cdc73, hits give low values 1 | S. cerevisiae deletion strains, locus YML016C, strain PPZ1, hits give low values 1.03 | S. cerevisiae deletion strains, locus YML032C, strain rad52, hits give low values 1 | S. cerevisiae deletion strains, locus YML124C, strain tub3, hits give low values 0.99 | S. cerevisiae deletion strains, locus YMR078C, strain ctf18, hits give low values 0.988 | S. cerevisiae deletion strains, locus YMR223W, strain ubp8, hits give low values 0.989 | [12] 1.04 | [13] 0.981 | S. cerevisiae deletion strains, locus YNL067W, strain RPL9B, hits give low values 1.04 | S. cerevisiae deletion strains, locus YNL128W, strain TEP1, hits give low values 1.04 | [14] 1.02 | S. cerevisiae deletion strains, locus YNL233W, strain BNI4, hits give low values 1.03 | S. cerevisiae deletion strains, locus YNL250W, strain rad50, hits give low values 1 | S. cerevisiae deletion strains, locus YNL271C, strain bni1, hits give low values 0.998 | S. cerevisiae deletion strains, locus YNL298W, strain CLA4, hits give low values 1.01 | S. cerevisiae deletion strains, locus YNL307C, strain MCK1, hits give low values 0.99 | [15] 1.02 | S. cerevisiae deletion strains, locus YNR052C, strain pop2, hits give low values 0.993 | [16] 1.14 | S. cerevisiae deletion strains, locus YOL012C, strain htz1 0.857 | S. cerevisiae deletion strains, locus YOL147C, strain pex11, hits give low values 0.992 | S. cerevisiae deletion strains, locus YOR061W, strain CKA2, hits give low values 1.02 | S. cerevisiae deletion strains, locus YOR069W, strain VPS5, hits give low values 1.01 | S. cerevisiae deletion strains, locus YOR136W, strain idh2, hits give low values 0.994 | S. cerevisiae deletion strains, locus YOR144C, strain elg1, hits give low values 0.993 | S. cerevisiae deletion strains, locus YOR184W, strain ser1, hits give low values 0.99 | S. cerevisiae deletion strains, locus YOR316C, strain cot1, hits give low values 0.998 | [17] 1.05 | [18] 1.01 | S. cerevisiae deletion strains, locus YPR119W, strain clb2, hits give low values 0.984 | S. cerevisiae deletion strains, locus YPR141C, strain kar3, hits give low values 0.996 | S. cerevisiae deletion strains, locus YPR163C, strain tif3, hits give low values 0.993 | S. cerevisiae deletion strains, locus YPR167C, strain met16, hits give low values 0.997 | S. cerevisiae deletion strains, strain wtn01, hits give low values 0.997 | S. cerevisiae strains, strain wild type, hits give low values 1.01
